A short description of this assay: fluorescence interference artefacts, compound only, dose response, artefact control for cardiac thin filament activator project, biochemical, no RTF in test wells (AID 504697).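 Note: emission near 535 nm under roughly 485 nm excitation as for IANBD.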 The settings on record: compound-only fluorescence in RTF assay buffer with Ca2+ (no RTF in test wells), artifact counterscreen. A general note: Counterscreens check selectivity or assay interference.

Molecules are shown by their SMILES. Values without a mark were called inactive. The source made the active and inactive calls.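 Rule for the calls: active = EC50 at or below 10 µM; inactive = EC50 above 10 µM.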 Bounds are passed on as bounds.

As to `O=C(NCc1ccc(Cl)cc1)C1CCN(c2cnccn2)CC1`, the EC50 was more than 71.4 µM. For `COc1cc(CCCN2C(=S)NC[C@@H]2CC2CCCCC2)cc(OC)c1OC` the value was more than 71.5 µM. For `O=C(NC1CCCCC1)c1cc2nc3c(c(C(F)(F)F)n2n1)CCCC3` the value was more than 71.5 µM; for `CC(=O)Oc1ccc(NC(=O)Cc2ccccc2)c(C(=O)O)c1`, more than 71.5 µM. Take `Cc1ccc(-c2ccc(OC(=O)c3ccc(=O)[nH]c3)c(C)c2)cc1`: the EC50 is more than 71.5 µM. For `CCOC(=O)c1sc(N)c(C#N)c1COC(=O)CNC(=O)c1cc(OC)c(OC)c(OC)c1` the value was 49.3 µM; for `Cc1cc(/C=C2\SC(=S)N(Cc3ccco3)C2=O)c(C)n1-c1cccnc1`, 12 µM. For `CCc1ccc(C(=O)NNC(=O)c2cccc(N3C(=O)CCC3=O)c2)cc1` the value was more than 71.5 µM; for `N=c1n(Cc2ccccc2)c2ccccc2n1CC(O)c1ccco1` (configuration not stated), more than 71.5 µM; for `CC1CN(c2ccc(NS(=O)(=O)c3ccccc3)cc2C(=O)O)CC(C)O1` (configuration not stated), more than 71.5 µM. Then `S=C(Nc1ccc(N2CCOCC2)cc1)Nc1ccc2nc(-c3ccco3)c(-c3ccco3)nc2c1`, with 11.4 µM; and `Cc1c(O)c2c3c(cccc3c1O)C(=O)N(c1ccccc1)C2=O`, with 13.9 µM. For `CCSC1=N/C(=C\C=C2/Oc3ccccc3N2CC)C(=O)S1`, the EC50 was 11.9 µM. `N#C/C(=C\c1ccc(N2CCOCC2)o1)c1nc2ccccc2[nH]1`: the concentration for a half-maximal effect (EC50) was 1.37 µM (active). For `Cc1cc(/C=C2\SC(=S)N(C)C2=O)c(C)n1-c1ccccc1O`, the EC50 is 15.7 µM. Then `Cc1ccc[n+](-c2nc([O-])sc2C=O)c1`, with 5.53 µM (active). Take `Cc1ccc(/C=C2/SC(=O)NC2=S)o1`: the EC50 is more than 23.8 µM.

As usually defined, the EC50 is the concentration that produces a half-maximal response.

(Values after PubChem BioAssay AID504697 (The Scripps Research Institute Molecular Screening Center, 2011).)
